Experimental findings from PubChem BioAssay (Tox21) are described below.

“And” between values parts separate entries of the source, which are not always exact repeats. Equal values may be shown once. Inconclusive results are not listed. Unmarked numbers belong to inactive results. The source made the active and inactive calls. Unless noted, calls follow the shape of the full dose curve.

Assay [1] is described as follows: qHTS assay to identify small molecule agonists of the vitamin D receptor (VDR) signaling pathway - cell viability counter screen (AID 743224; active = well fitted curve in the direction sought with a large enough effect in the repeat runs; an effect the other way counts as inactive or inconclusive; also: nearly all actives have a fitted effect of over 50% in size; also: potency is read from the fitted curve at half-maximal effect; as to activity change, negative = cytotoxicity: series mostly up to about 63 µM; % is scaled to controls: 0 for no effect and ±100 for the full control effect). The gist of the method: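 Viability is measured in the same wells as the VDR-bla reporter assay: after 16 h compound treatment and 2 h substrate loading, CellTiter-Glo is added and luminescence read 30 min later.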
(qHTS replaces the single test concentration by a dilution series.)

Assay [2] in a line: qHTS assay to identify small molecule agonists of the NFkB signaling pathway - cell viability counter screen (AID 1159515). Also: series mostly up to about 61 µM; % is scaled to controls: 0 for no effect and ±100 for the full control effect; nearly all actives have a fitted effect of over 55% in size. The gist of the method:
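Multiplexed viability readout: after the 5 hr compound exposure and 1.5 hr FRET substrate step, CellTiter-Glo reagent went into the same NFkB-bla ME-180 wells; ATP luminescence was measured after 30 min at room temperature.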

Assay [3] in a line: qHTS assay to identify small molecule agonists of the endoplasmic reticulum stress response signaling pathway (AID 1159516; active = well fitted activation curve with a large enough effect in the signal ratio in the repeat runs, not every such curve was filed as active; the % refers to the signal ratio; also: potency is read from the fitted curve at half-maximal effect; as to activation: % is scaled to controls: 0 for no effect and ±100 for the full control effect). The gist of the method: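 Tox21 10K library screened in quantitative HTS format on ESRE-bla HeLa cells, a beta-lactamase reporter under ER stress response element control; 5 hr treatment, FRET read.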
The nature of assay [4]: qHTS assay to identify small molecule agonists of the endoplasmic reticulum stress response signaling pathway - cell viability counter screen (AID 1159517). Also: series mostly up to about 61 µM; % is scaled to controls: 0 for no effect and ±100 for the full control effect; nearly all actives have a fitted effect of over 50% in size. The method in brief: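 Cells, HeLa ESRE-bla; density, 1,500/well; dosing, 5 hr at 37 C, 5% CO2; readout, CellTiter-Glo luminescence after 30 min RT.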
Assay [5] in a line: qHTS assay to identify small molecule antagonists of the retinoid-related orphan receptor gamma (ROR-gamma) signaling pathway - cell viability counter screen (AID 1159520; active = well fitted curve in the direction sought with a large enough effect in the repeat runs; an effect the other way counts as inactive or inconclusive; also: % is scaled to controls: 0 for no effect and ±100 for the full control effect; nearly all actives have a fitted effect of over 50% in size). The method in brief:
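Cytotoxicity was read from cellular ATP (CellTiter-Glo luminescence) after 16 hr at 37 C with 1 uM doxycycline induction. The inducer was added 2 hr after compound transfer to Tet-on ROR gamma CHO cells.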

Assay [6] is described as follows: qHTS assay to identify small molecule agonists of the AP-1 signaling pathway - cell viability counter screen (AID 1159525). Also: nearly all actives have a fitted effect of over 55% in size. The gist of the method:
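Luminescent ATP readout (Cell Titer Glo, 30 min RT), normalised to DMSO and tetra n-octyl ammonium bromide controls. Cells were ME-180 AP-1-bla in 0.5% dialyzed FBS Opti-MEM, with a 5 h, 37 °C compound exposure.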

Assay [7] can be described thus: qHTS assay to identify small molecule antagonists of the vitamin D receptor (VDR) signaling pathway - cell viability counter screen (AID 743225; active = well fitted curve in the direction sought with a large enough effect in the repeat runs; an effect the other way counts as inactive or inconclusive; also: % is scaled to controls: 0 for no effect and ±100 for the full control effect; nearly all actives have a fitted effect of over 50% in size). The gist of the method:
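Compounds were pinned onto VDR-bla HEK 293T cells together with 1-alpha,25-dihydroxyvitamin D3 at 3 nM final. After 16 h at 37C and 5% CO2 plus the reporter readout, cell viability was measured by CellTiter-Glo luminescence (30 min, room temperature).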

The target of assay [8] is Nuclear receptor ROR-gamma (Homo sapiens) (UniProt P51449). Put plainly: qHTS assay to identify small molecule antagonists of the retinoid-related orphan receptor gamma (ROR-gamma) signaling pathway (AID 1159521; active = well fitted curve in the direction sought with a large enough effect in the repeat runs; an effect the other way counts as inactive or inconclusive; also: nearly all actives have a fitted effect of over 50% in size; also: potency is read from the fitted curve at half-maximal effect). The method in brief: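 Test compounds were applied to Tet-on RORγ CHO cells 2 h ahead of doxycycline hyclate (1 uM final). Luciferase reporter activity was quantified by luminescence after 16 h at 37 C and 5% CO2.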

For assay [9], the target named is Retinoic acid receptor RXR-alpha (Homo sapiens) (UniProt P19793). The assay can be described thus: qHTS assay to identify small molecule agonists of the RXR signaling pathway (AID 1159527). Also: nearly all actives have a fitted effect of over 35% in size. Also: potency is read from the fitted curve at half-maximal effect. As to activation: % is scaled to controls: 0 for no effect and ±100 for the full control effect. The method in brief: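 Using 9-cis retinoic acid as the reference agonist, chemicals were tested in HEK 293T cells […] for 16 hr; substrate loading lasted 2 hr at room temperature.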

Assay [10] in a line: qHTS assay to identify small molecule agonists of the AP-1 signaling pathway (AID 1159526). Also: % is scaled to controls: 0 for no effect and ±100 for the full control effect.

Retinoic acid receptor RXR-alpha (Homo sapiens), sequence (P19793 whole entry, looked up): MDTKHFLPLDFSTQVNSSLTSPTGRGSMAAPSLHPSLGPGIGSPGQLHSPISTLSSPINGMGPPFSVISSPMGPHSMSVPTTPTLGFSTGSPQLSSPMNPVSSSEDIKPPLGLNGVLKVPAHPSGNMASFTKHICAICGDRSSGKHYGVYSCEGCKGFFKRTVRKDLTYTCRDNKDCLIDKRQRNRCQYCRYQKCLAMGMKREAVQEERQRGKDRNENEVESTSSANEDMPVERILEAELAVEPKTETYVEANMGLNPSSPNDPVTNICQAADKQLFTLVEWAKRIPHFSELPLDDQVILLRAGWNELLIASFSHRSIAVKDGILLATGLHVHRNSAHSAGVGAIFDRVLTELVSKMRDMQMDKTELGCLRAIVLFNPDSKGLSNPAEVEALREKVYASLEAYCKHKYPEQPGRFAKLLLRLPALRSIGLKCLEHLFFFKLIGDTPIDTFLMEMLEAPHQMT

As to `OCc1cc(C(O)CNCCCCCCOCCCCc2ccccc2)ccc1O` (configuration not stated), the Potency result in [1], in assay [2], in assay [3], in [4], in assay [5] and in assay [6] was “inactive” in each case.
Consider `C/C=C/C(=O)CC`, for which the activity change, negative = cytotoxicity was 7.61% [at 13.2 µM] in assay [1] and 28.8% [at 15.1 µM] in [4]. For the same compound, the viability change, negative = cytotoxic in assay [7] is 1.57% [at 15.1 µM]; in assay [6], -12.1% [at 15.8 µM]. In addition, the activity, negative = cytotoxic in [2] is 18.8% [at 15.1 µM]. In addition, the activation in assay [3] was 0.579% [at 15.1 µM]. The activity, negative = cytotoxicity in assay [5] is 4.4% [at 19 µM].
Take `C=CC(=O)OCCOCCOCCOCCOC(=O)C=C`: the Potency entry in assay [2], in assay [3], in assay [4] and in assay [6] was “inactive” each time. Also, the Potency in [8] was 12.3 µM (active) and 8.56 µM (active).
`Cc1oc(-c2ccccc2)nc1CCOc1cccc2c1ccn2CCC(=O)O`: the Potency entry in [1], in assay [7], in assay [2], in [3], in assay [4] and in [5] was “inactive” each time. The Potency entry in [6] is “inactive”. The Potency in assay [9] is 17.4 µM (active).
On to `Cc1nn(C)c(Oc2ccccc2)c1/C=N/OCc1ccc(C(=O)OC(C)(C)C)cc1`, for which the Potency in assay [1] was 0.0123 µM (active); in assay [8], 486 nM (active). The Potency result in assay [2], in [3], in assay [4], in [6] and in assay [10] was “inactive” in each case.
For `COc1ccc(-c2nc3ccc(C4=NNC(=O)CC4C)cc3[nH]2)cc1` (configuration not stated), the Potency entry in [1], in assay [2], in assay [3], in assay [4], in assay [8] and in [6] was “inactive” in each case. Besides, the Potency result in assay [10] is “inactive”.
As for `CCOC(=O)C1=C[C@]2(CC)CCCN3CCc4c(n1c1ccccc41)[C@@H]32`, the Potency entry in assay [1], in assay [7], in [2], in assay [3], in assay [4] and in assay [5] was “inactive” throughout. Further, the Potency entry in assay [6] and in [9] was “inactive” throughout.
For `Clc1ccc(Cn2c(CN3CCCC3)nc3ccccc32)cc1`, the Potency result in assay [1], in assay [2], in assay [3], in assay [4], in assay [5] and in assay [6] was “inactive” throughout.
Consider `CCOc1ccc(N)c([N+](=O)[O-])c1`, for which the Potency entry in assay [7], in [2], in assay [3], in assay [4], in assay [8] and in assay [6] was “inactive” throughout. Besides, the Potency entry in [10] and in [9] was “inactive” each time.
For `CC[N+]1(CC)CCC(=C(c2ccccc2)c2ccccc2)C1C` (configuration not stated), the Potency entry in assay [2], in assay [3], in assay [4], in [5], in [10] and in assay [9] was “inactive” each time.
For `O=C(Nc1ccccc1)c1ccccc1O`, the Potency result in assay [7], in assay [2], in [3], in assay [4], in assay [8] and in assay [6] was “inactive” each time. The Potency entry in [10] and in assay [9] was “inactive” throughout.
On to `COc1ccc(C(=O)c2ccc(OC)cc2O)c(O)c1`, for which the Potency result in [7], in [2], in assay [3], in [4], in assay [8] and in [6] was “inactive” throughout. Moreover, the Potency entry in [10] was “inactive”.
With `CNCCCN1c2ccccc2CCc2ccccc21`, the Potency in [1] is 15 µM (active). Also, the Potency entry in assay [2], in assay [3], in assay [4], in [5] and in assay [6] was “inactive” each time.
Regarding `O=S(=O)(Oc1ccc(Cl)cc1)c1ccccc1`, the Potency entry in [7], in assay [2], in assay [3], in assay [4], in assay [5] and in assay [6] was “inactive” in each case. In addition, the Potency entry in [10] is “inactive”.
Take `CCC(C)c1cc(C(C)(C)C)c(O)c(C(C)(C)C)c1` (configuration not stated): the Potency result in [1], in [7], in assay [2], in assay [3], in assay [4] and in assay [5] was “inactive” each time. Moreover, the Potency entry in assay [6] is “inactive”. The Potency in assay [9] is 0.958 µM (active).
`COS(=O)(=O)C(F)(F)F`: the Potency result in [2], in assay [3], in assay [4], in assay [5], in assay [6] and in assay [9] was “inactive” in each case.
For the compound `COc1cc(Cl)ccc1Oc1ccc(Cl)cc1Cl`, the Potency entry in assay [7], in assay [2], in assay [3], in assay [4], in assay [5] and in [6] was “inactive” in each case. In [9], the Potency result was “inactive”.
Regarding `O=C(Nc1ccc(S(=O)(=O)N2CCOCC2)cc1)c1cc(Cl)ccc1NS(=O)(=O)c1ccc(Cl)s1`, the Potency result in [2], in assay [3], in [4], in [5], in assay [6] and in assay [9] was “inactive” each time.
Consider `COC(=O)C1=C(C)NC(COC(N)=O)=C(C(=O)OC(C)C)C1c1cccc(Cl)c1Cl` (configuration not stated), for which the Potency entry in assay [1], in [2], in assay [4], in [8], in assay [6] and in [10] was “inactive” throughout. Moreover, the Potency result in assay [9] was “inactive”. Also, the Potency in assay [3] is 21.3 µM (active).
Consider `CN(C)CCN(Cc1ccc(Cl)cc1)c1ccccn1`, for which the Potency entry in assay [7], in assay [2], in assay [3], in assay [4], in [5] and in assay [6] was “inactive” throughout.
In the case of `CCCCCCCCCCO[C@@H]1O[C@H](CO)[C@@H](O)[C@H](O)[C@H]1O`, the Potency result in assay [2], in assay [3], in assay [5], in assay [6] and in assay [10] was “inactive” in each case.
